TPT1 inhibitor = Candida albicans TPT1 enzyme inhibitors, primary screen, biochemical, fluorescence polarization; tRNA 2'-phosphotransferase TPT1 (Candida albicans SC5314); recombinant caTPT1, FP RNA substrate dephosphorylation; inhibition, % at 5 µM; 300,000 compounds, 0.81% hits; AID 1962, 2009;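 active means inhibition above the mean of all tested compounds plus 3 SD, set per screening campaign, cut at about 24% in these data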
HNF4A DNA FP = change in binding of human HNF4A to DNA, primary screen, biochemical, fluorescence polarization, FITC-DNA; Hepatocyte nuclear factor 4-alpha (Homo sapiens), P41235; 1 h; activity change, % at 10 µM; 360,000 compounds, 0.3% hits; AID 1224865, 2016; in the data active means activity change above about 30%, passing the limit was not always enough
CRFBP-R2 agonist = agonists of CRF-BP/CRF-R2 complex, primary screen, cell-based, HEK293, calcium dye fluorescence, uHTS; calcium dye fluorescence (FLIPR); percent of saturating CRF peptide response; activation, % at 13.2 µM; 350,000 compounds, 0.46% hits; AID 588473, 2011;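 active means activation of at least 50%, plus an integration ratio under a set limit after plate pattern correction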
IDE cell inh = human IDE inhibitors in live cells, primary screen, fluorescence polarization, HEK cells, FAbetaB substrate; Insulin-degrading enzyme (Homo sapiens), P14735; 320,000 compounds, 0.41% hits; inhibition, % at 5.59 µM; FAbetaB cleavage;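 active means percent inhibition above the average of all tested compounds plus 3 SD, set per screening campaign, cut at about 16% in these data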;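 further: IDE supplied by intact live HEK cells; FP after avidin binding of uncleaved biotin substrate so inhibition keeps polarization high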
Target sequence (P14735 whole entry, looked up): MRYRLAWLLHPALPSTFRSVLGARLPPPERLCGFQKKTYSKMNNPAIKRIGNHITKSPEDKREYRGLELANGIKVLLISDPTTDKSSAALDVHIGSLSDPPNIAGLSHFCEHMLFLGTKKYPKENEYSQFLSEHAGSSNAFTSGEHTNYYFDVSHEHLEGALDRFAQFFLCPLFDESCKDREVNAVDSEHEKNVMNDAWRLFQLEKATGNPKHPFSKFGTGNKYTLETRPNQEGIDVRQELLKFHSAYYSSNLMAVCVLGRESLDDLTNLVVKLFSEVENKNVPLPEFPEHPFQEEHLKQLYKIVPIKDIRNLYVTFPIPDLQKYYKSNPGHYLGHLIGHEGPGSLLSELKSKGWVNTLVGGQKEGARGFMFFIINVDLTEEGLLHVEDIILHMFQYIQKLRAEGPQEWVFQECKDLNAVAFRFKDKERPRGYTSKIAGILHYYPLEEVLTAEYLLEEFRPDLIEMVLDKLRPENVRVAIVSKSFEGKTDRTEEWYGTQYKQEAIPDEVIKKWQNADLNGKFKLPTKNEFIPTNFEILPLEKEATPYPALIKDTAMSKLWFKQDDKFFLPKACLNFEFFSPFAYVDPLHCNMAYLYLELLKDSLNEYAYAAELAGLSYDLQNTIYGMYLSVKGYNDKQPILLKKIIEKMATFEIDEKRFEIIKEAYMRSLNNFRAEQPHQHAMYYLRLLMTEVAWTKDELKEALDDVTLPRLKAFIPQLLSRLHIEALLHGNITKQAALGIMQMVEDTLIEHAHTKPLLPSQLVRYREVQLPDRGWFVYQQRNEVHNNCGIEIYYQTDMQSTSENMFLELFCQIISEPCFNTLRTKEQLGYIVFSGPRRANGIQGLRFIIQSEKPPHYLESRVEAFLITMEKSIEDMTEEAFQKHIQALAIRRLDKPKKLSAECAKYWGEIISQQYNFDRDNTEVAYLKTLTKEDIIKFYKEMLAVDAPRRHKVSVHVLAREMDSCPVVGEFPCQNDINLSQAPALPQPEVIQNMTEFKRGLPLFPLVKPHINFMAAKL
IDE act = human IDE activators in live cells, primary screen, fluorescence polarization, HEK cells, FAbeta-B substrate. activation, % at 5.96 µM. 340,000 compounds, 0.073% hits. FAbeta-B cleavage; 0% vehicle, 100% cell-free pure enzyme wells. AID 493087, 2011. Insulin-degrading enzyme (Homo sapiens), P14735;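 active means activation above the mean of all tested compounds plus 3 SD, set per screening campaign, cut at about 17% in these data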
TPT1 inh confirm = Candida albicans TPT1 inhibitors, confirmation, biochemical, fluorescence polarization, triplicate; shares compounds with TPT1 inhibitor; AID 2149, 2009; inhibition, % at 5 µM; recombinant caTPT1, RNase T1 coupled; 2,400 compounds, 74% hits;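 active means inhibition above the primary screen limit, the mean inhibition of all tested compounds plus 3 SD, cut at about 25% in these data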
RNase T1 counter = RNase T1 inhibitors, counter-screen for TPT1 inhibitor project, biochemical, fluorescence polarization | shares compounds with TPT1 inhibitor | RNase T1 cleavage, 1536-well | inhibition, % at 5 µM | 2,400 compounds, 83% hits | AID 2153, 2009;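 active means inhibition above the solvent-only control well mean plus 3 SD, limit set per screening run, cut at about 23% in these data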;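 further: inhibitors block cleavage so intact labeled substrate keeps polarization high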
IDE cell inh cf = human IDE inhibitors in live cells, confirmation, fluorescence polarization, HEK cells, FAbetaB substrate; shares compounds with IDE cell inh; FAbetaB cleavage; inhibition, % at 5.59 µM; 1,200 compounds, 51% hits; AID 435028, 2010;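 active means mean inhibition across triplicate wells above the cutoff set by the earlier primary insulin-degrading enzyme screen, cut at about 16% in these data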
HEK cytotox = cytotoxicity in HEK cells, cytotoxicity control for IDE inhibitor project, cell-based, luminescence. 1,200 compounds, 28% hits. HEK293 cytotoxicity, ATP luminescence. inhibition, % at 5.59 µM. shares compounds with IDE cell inh; in the data active means inhibition above about 22%
HNF4a DNA conf = change in HNF4A binding to DNA, retest, confirmation, biochemical, fluorescence polarization, FITC-DNA; shares compounds with HNF4A DNA FP; 1 h; activity change, % at 12.5 µM; 210 compounds, 99% hits; AID 1224897, 2016; call rule not given here
Of the large screens only hits and unclear results are named; the others gave an inactive call (follow-up assays come after a bar, where shown). Shown are actives, neighbours in structure and some others; about 1.4% of the full set was active somewhere.

CCOC(=O)C1C(=O)C=C(/C=C/c2ccc(N(C)C)cc2)CC1c1ccccc1 (configuration not stated)	TPT1 inhibitor 89, CRFBP-R2 agonist 292, IDE cell inh 40 | TPT1 inh confirm 77 | RNase T1 counter 80 | IDE cell inh cf 129 | HEK cytotox 24
O=C(c1ccccc1)c1ccc(N2CCN(C(=O)c3cccc(F)c3F)CC2)c(F)c1	none
CCN(CC)CCCNC(=O)c1cn(CC)c2ccc(S(=O)(=O)N(C)C3CCCCC3)cc2c1=O	none
CN(C(=S)NC(=O)c1ccccc1)C1CCCCC1	none
CC(C)Sc1nc2sc(-c3ccccc3)cc2c(=O)n1N	none
CN(C)c1ccc(-c2ccnc3c2CC(C)(C(=O)NCC2CC2)O3)cc1 (configuration not stated)	none (no result: TPT1 inhibitor, CRFBP-R2 agonist, IDE cell inh, IDE act)
Cc1cc(/C=C2\NC(=S)N(C)C2=O)ccc1N1CCCC1	TPT1 inhibitor 137.4, CRFBP-R2 agonist 282.6, IDE cell inh 87.9 | TPT1 inh confirm 128.2 | RNase T1 counter 122.0 | IDE cell inh cf 96.3 | HEK cytotox inactive
CN1C(=O)/C(=C/C=C2/CCCN2C)N(C)C1=S	TPT1 inhibitor 40.5, HNF4A DNA FP 45.6 | TPT1 inh confirm 89.8 | RNase T1 counter 102.5 | HNF4a DNA conf 82.0
Cc1nc2nc(C)n(CCN3CCOCC3)c(=O)c2c(-c2cccc([N+](=O)[O-])c2)c1C(=O)CCCCCCCCCCN1CCC(c2ccccc2)(c2ccccc2)CC1	none (no result: TPT1 inhibitor, IDE cell inh)
COc1cc(-c2cc(-c3ccc(N)cc3)[nH]c(=O)c2C#N)cc(OC)c1OC	TPT1 inhibitor 102.6, HNF4A DNA FP 54.8 | TPT1 inh confirm 102.8 | RNase T1 counter 104.7 | HNF4a DNA conf 82.6
COc1cc(/C=C2\S/C(=N/S(=O)(=O)Cc3ccccc3)NC2=O)c([N+](=O)[O-])cc1OC	none
CCN1C(=O)/C(=C\C=C\c2ccccc2[N+](=O)[O-])SC1=S	none (no result: TPT1 inhibitor, IDE cell inh)
CCOC(=O)c1c(NC(=S)Nc2ccc(Cl)cc2)sc2c1CCN(C)C2	TPT1 inhibitor 91.1, HNF4A DNA FP 58.1 | TPT1 inh confirm 87.8 | RNase T1 counter 91.3 | HNF4a DNA conf 82.6
COC(=O)c1sccc1NC(=O)c1ccc(C)cc1	none
CCCC(=O)OCC(=O)c1[nH]c(C)c(C(C)=O)c1C	none
O=C(/C=C/c1ccc(Cl)cc1Cl)c1ccc[nH]1	none
CSc1nsc(/C=C/Nc2cccc(Cl)c2)c1C#N	TPT1 inhibitor 35.7, HNF4A DNA FP 40.2 | TPT1 inh confirm 26.4 | RNase T1 counter 34.1 | HNF4a DNA conf 40.7
CCN1CCC2(CC1)C(C#N)=C(N)Oc1c2sc2nc(C)cc(C)c12	TPT1 inhibitor 64, IDE cell inh 35 | TPT1 inh confirm inactive | RNase T1 counter 25 | IDE cell inh cf inactive | HEK cytotox inactive
COc1cccc(-c2cc(C(=O)N3CCN(S(=O)(=O)c4ccc(Br)cc4)CC3)[nH]n2)c1	none
O=c1c2[nH]c3ccc(Br)cc3c2ncn1CCCn1ccnc1	IDE cell inh 21.1 | IDE cell inh cf inactive | HEK cytotox inactive
CCCN1C(=O)/C(=C/c2ccc(OCC(=O)OCC)cc2)NC1=S	none (no result: TPT1 inhibitor, IDE cell inh)
N#Cc1cc(C(=O)c2cc(F)ccc2O)cn(-c2nccs2)c1=O	TPT1 inhibitor 55, CRFBP-R2 agonist 341, IDE cell inh 33 | TPT1 inh confirm 57 | RNase T1 counter 67 | IDE cell inh cf 67 | HEK cytotox inactive
CC(C)(C)C(=O)N1CCN(c2ccnc3cc(Cl)ccc23)CC1	IDE cell inh 34 | IDE cell inh cf 17 | HEK cytotox inactive
COCC(=O)N[C@H]1CC[C@@H](CC(=O)NCc2ccccc2OC)O[C@@H]1CO	none (no result: TPT1 inhibitor, CRFBP-R2 agonist, IDE cell inh, IDE act)
CCN1CCCC1CNC(=O)Cn1cc(C)c(=O)[nH]c1=O (configuration not stated)	none (no result: TPT1 inhibitor, IDE cell inh)
CC(NC(=O)/C(C#N)=C1\N=C(NC(=O)c2ccco2)c2ccccc21)c1ccccc1 (configuration not stated)	TPT1 inhibitor 47.3, HNF4A DNA FP 73.6 (no result: IDE act) | TPT1 inh confirm inactive | RNase T1 counter 31.3 | HNF4a DNA conf 35.5
CCc1ccc(NC(=O)/C(C#N)=C/c2cc3ccc(C)cc3nc2N2CCOCC2)cc1	none
C/C(=N\Nc1nc(-c2cc(C)ccc2C)cs1)c1cc2ccccc2oc1=O	none
C#CCOCCOCCOCCNc1nc(N2CCN(C(=O)CCCCCCCCCCNC(=O)[C@H](CCCN=C(N)N)n3cc(C[C@@H](C)CC)nn3)CC2)nc(N2CCN(C(=O)CCCCCCCCCCNC(=O)[C@@H]([C@H](C)CC)n3cc(CCCCCN)nn3)CC2)n1	none (no result: HNF4A DNA FP, CRFBP-R2 agonist, IDE act)
COc1ccc2c(-c3ccccc3)cc(SCC(N)=O)nc2c1	TPT1 inhibitor 34.7, HNF4A DNA FP 42.9 | TPT1 inh confirm 38.7 | RNase T1 counter 50.4 | HNF4a DNA conf 48.5
CCc1cccc(NC(=O)COC(=O)CSc2ccc(C)cc2)c1	none (no result: TPT1 inhibitor, IDE cell inh, IDE act)
CCN(CC)c1ccc(/C=C(/C#N)C(=O)NC(C)C)o1	TPT1 inhibitor 169, IDE cell inh 27 | TPT1 inh confirm 186 | RNase T1 counter 173 | IDE cell inh cf 30 | HEK cytotox inactive
COc1cc(/C=C2\CC(C(C)(C)C)C/C(=C\c3cc(OC)c(OC)c(OC)c3)C2=O)cc(OC)c1OC (configuration not stated)	none
COc1ccc(NC(=O)/C(C#N)=C\c2ccc(N3CCOCC3)o2)cc1	TPT1 inhibitor active, CRFBP-R2 agonist 223, IDE cell inh 126 | TPT1 inh confirm 198 | RNase T1 counter 177 | IDE cell inh cf 145 | HEK cytotox inactive
COc1ccc(C(=O)N/C(=C\c2cccs2)C(=O)N2CCN(C)CC2)cc1OC	none
COC(=O)/C=c1/s/c(=C(/C#N)C(=O)N2CCCCC2)n(-c2ccccc2)c1=O	none
COc1cc(/C=C(/C#N)c2nc3ccccc3c(=O)[nH]2)ccc1O	TPT1 inhibitor 102.0, HNF4A DNA FP 46.5, CRFBP-R2 agonist 67.8 | TPT1 inh confirm 126.4 | RNase T1 counter 124.4 | HNF4a DNA conf 57.9
O=c1[nH]c2ccccc2nc1/C=C(\O)c1cccs1	TPT1 inhibitor 70.5, CRFBP-R2 agonist 224.0, IDE cell inh 47.4 | TPT1 inh confirm 117.2 | RNase T1 counter 113.8 | IDE cell inh cf 74.5 | HEK cytotox inactive
CC1(Cc2cccc(C#N)c2)C(=O)Nc2c(Cl)cccc21 (configuration not stated)	none (no result: TPT1 inhibitor, CRFBP-R2 agonist, IDE cell inh, IDE act)
CC(c1nccs1)N(C)C(=O)CCc1nnc(-c2ccc(-c3ccccc3)cc2)o1 (configuration not stated)	IDE cell inh 24.8 | IDE cell inh cf inactive | HEK cytotox inactive
CN(C)c1ccc2c(c1)OC(N)=C(C#N)C2c1cccc(F)c1 (configuration not stated)	TPT1 inhibitor 78.2, CRFBP-R2 agonist 79.2, IDE cell inh 27.8 | TPT1 inh confirm 61.9 | RNase T1 counter 69.8 | IDE cell inh cf 16.3 | HEK cytotox 71.8
COc1ccc2[nH]cc(/C=C/c3cc[n+](C)cc3)c2c1	TPT1 inhibitor 71.3, HNF4A DNA FP 52.1 | TPT1 inh confirm 83.2 | RNase T1 counter 89.9 | HNF4a DNA conf 113.7
COC(=O)c1ccc(/C=N/NC(=O)CCSc2nc3ccccc3s2)cc1	none (no result: HNF4A DNA FP, CRFBP-R2 agonist, IDE act)

Compound activity deposited in PubChem BioAssay by several laboratories.
